Measured values taken from PubChem BioAssay (NCI).
About 79,000 compounds went through this panel and 15% of them were active in at least one assay; those are over-represented in the sample as a whole. Activity calls are given as the source filed them. No stated cut-off is given here; in the data, active means growth inhibition above about 70%; inactive means the rest.

How the values were obtained:
[1] = NCI Yeast Anticancer Drug Screen. Data for the wt2 strain (AID 169);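 further: 0% = growth of vehicle-treated yeast cultures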; details: S. cerevisiae wt2 strain growth inhibition, active compounds read high
How it was run: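 Yeast cells were exposed to test compounds, and growth inhibition was measured relative to vehicle-treated controls.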

[2] = NCI Yeast Anticancer Drug Screen. Data for the mlh1 strain (AID 171);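 further: 0% = growth of vehicle-treated control cultures of the same strain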; details: S. cerevisiae mlh1 strain growth inhibition, active compounds read high
How it was run: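 Yeast carrying a defined genetic alteration in DNA damage repair or cell cycle control were exposed to test compounds. Growth inhibition was measured relative to vehicle-treated controls.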

[3] = NCI Yeast Anticancer Drug Screen. Data for the sgs1 strain (AID 173);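 further: 0% = growth of vehicle-only control cultures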; details: S. cerevisiae sgs1 mutant, active compounds read high
How it was run: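 Yeast mutant strains carrying defined defects in DNA damage repair or cell cycle control were exposed to test compounds. Growth inhibition was scored against vehicle-treated controls.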

[4] = NCI Yeast Anticancer Drug Screen. Data for the mlh1 rad18 strain (AID 175); details: S. cerevisiae mlh1 rad18 strain growth inhibition, active compounds read high
How it was run: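 Growth inhibition of the yeast strain was measured after compound exposure and expressed relative to vehicle-treated controls. The strain carries defined defects in DNA damage repair.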

[5] = NCI Yeast Anticancer Drug Screen. Data for the rad18 strain (AID 177); details: S. cerevisiae rad18 mutant growth inhibition, active compounds read high
How it was run: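 Yeast carrying a defined DNA damage repair alteration were exposed to compounds. Growth inhibition was expressed relative to vehicle-treated controls.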

[6] = NCI Yeast Anticancer Drug Screen. Data for the rad52 strain (AID 147);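 further: 0% = growth of vehicle-treated control cultures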; details: S. cerevisiae rad52 mutant growth inhibition, active compounds read high
How it was run: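 Yeast strain carrying a DNA damage repair alteration was exposed to test compounds. Growth inhibition was measured relative to vehicle-treated controls.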

[7] = NCI Yeast Anticancer Drug Screen. Data for the wt1 strain (AID 149);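 further: 0% = growth of vehicle-treated wt1 cultures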; details: S. cerevisiae wt1 strain (SPY 50644) growth inhibition, active compounds read high
How it was run: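 Yeast wt1 strain exposed to compounds; growth inhibition measured relative to vehicle-treated controls.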

[8] = NCI Yeast Anticancer Drug Screen. Data for the rad50EPP+ strain (AID 151);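 further: 0% = growth of vehicle-treated control cultures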; details: S. cerevisiae rad50 mutant strain, active compounds read high
How it was run: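 Yeast strain carrying rad50 alteration (rad50EPP+) exposed to compounds; growth inhibition measured relative to vehicle-treated controls.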

[9] = NCI Yeast Anticancer Drug Screen. Data for the mgt1 strain (AID 153); details: S. cerevisiae mgt1 mutant growth inhibition, active compounds read high
How it was run: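 Yeast mgt1 strain (DNA repair/cell-cycle alteration panel) exposed to compounds; growth inhibition measured relative to vehicle-treated controls.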

[10] = NCI Yeast Anticancer Drug Screen. Data for the rad50 strain (AID 155);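 further: 0% = growth of vehicle-only cultures of the same strain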; details: S. cerevisiae rad50 strain growth inhibition, active compounds read high
How it was run: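 Yeast carrying a defined DNA repair defect were exposed to test compounds, and growth was compared with vehicle-treated controls to give percent inhibition.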

[11] = NCI Yeast Anticancer Drug Screen. Data for the mec2-1 strain (AID 157); details: S. cerevisiae mec2-1 strain, active compounds read high
How it was run: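 mec2-1 yeast strain, carrying an alteration in DNA damage repair or cell cycle control, was exposed to compounds; growth inhibition was measured relative to vehicle-treated controls.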

[12] = NCI Yeast Anticancer Drug Screen. Data for the rad14 strain (AID 159);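 further: 0% = growth of vehicle-treated control cultures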; details: S. cerevisiae rad14 strain growth inhibition, active compounds read high
How it was run: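 Yeast cells carrying a defined DNA-repair defect were exposed to compounds, and growth inhibition was calculated relative to vehicle-treated control cultures.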

[13] = NCI Yeast Anticancer Drug Screen. Data for the sgs1 mgt1 strain (AID 161);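 further: 0% = growth of cultures given vehicle only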; details: S. cerevisiae sgs1 mgt1 strain, active compounds read high
How it was run: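 Yeast cells carrying a defined DNA-repair defect were exposed to test compounds. Growth inhibition was measured relative to vehicle-treated controls.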

[14] = NCI Yeast Anticancer Drug Screen. Data for the CLN2oe strain (AID 163);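 further: 0% = growth of vehicle-only control cultures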; details: S. cerevisiae CLN2oe strain, active compounds read high
How it was run: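 Yeast cells carrying a defined cell-cycle control alteration were exposed to test compounds. Growth inhibition was scored against vehicle-treated control cultures.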

[15] = NCI Yeast Anticancer Drug Screen. Data for the cln2 rad14 strain (AID 165);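 further: 0% = growth equal to vehicle treated cultures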; details: S. cerevisiae cln2 rad14 strain, active compounds read high
How it was run: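 Yeast carrying cln2 and rad14 alterations (cell cycle control and DNA damage repair) were exposed to compounds. Growth inhibition was measured against vehicle-treated controls.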

[16] = NCI Yeast Anticancer Drug Screen. Data for the bub3 strain (AID 167); details: S. cerevisiae bub3 mutant strain, active compounds read high
How it was run: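 Compounds were applied to a genetically altered yeast strain carrying a cell-cycle control defect. Growth inhibition was scored against vehicle-treated controls.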

[17] = at 5.0 µM (retest, dose inferred, filed as 0.5)
[18] = at 50.0 µM (retest, dose inferred, filed as 5.0)

Measured: growth inhibition

CC1(C)C(O)OC(O)C1(C)C (centres undefined)
active: [5]; at 100.0 µM 77%
inactive: [1]; at 1.2 µM -1% | [1]; at 3.7 µM 1% | [1]; at 11.0 µM 5% | [1]; at 33.0 µM 5% | [1]; at 100.0 µM 10% | [2]; at 1.2 µM 0% | [2]; at 3.7 µM -1% | [2]; at 11.0 µM 4% | [2]; at 33.0 µM 6% | [2]; at 100.0 µM 18% | [3]; at 1.2 µM 1% | [3]; at 3.7 µM 5% | [3]; at 11.0 µM 11% | [3]; at 33.0 µM 25% | [3]; at 100.0 µM 63% | [4]; [17] 3% | [4]; [18] 56% | [4]; at 50.0 µM 60.8% | [5]; at 1.2 µM -1% | [5]; at 3.7 µM 2% | [5]; at 11.0 µM 13% | [5]; at 33.0 µM 31%

CC1=NN(C(=O)c2ccccc2O)C(=O)/C1=C/c1ccco1
active: [6]; at 11.0 µM 76% | [6]; at 33.0 µM 92% | [6]; at 100.0 µM 96% | [7]; at 11.0 µM 70% | [7]; at 33.0 µM 90% | [7]; at 100.0 µM 95% | [8]; at 100.0 µM 93% | [9]; at 33.0 µM 88% | [9]; at 100.0 µM 96% | [10]; at 33.0 µM 89% | [10]; [18] 89% | [10]; at 50.0 µM 87.5% | [10]; at 100.0 µM 95% | [11]; at 11.0 µM 75% | [11]; at 33.0 µM 91% | [11]; [18] 93% | [11]; at 50.0 µM 87.2% | [11]; at 100.0 µM 96% | [12]; at 33.0 µM 89% | [12]; at 100.0 µM 96% | [13]; [18] 90% | [13]; at 50.0 µM 87.3% | [14]; at 11.0 µM 81% | [14]; at 33.0 µM 91% | [14]; at 100.0 µM 95% | [15]; [18] 90% | [15]; at 50.0 µM 83.5% | [16]; at 11.0 µM 91% | [16]; at 33.0 µM 95% | [16]; [18] 94% | [16]; at 50.0 µM 87% | [16]; at 100.0 µM 97% | [1]; at 11.0 µM 80% | [1]; at 33.0 µM 92% | [1]; at 100.0 µM 96% | [2]; at 11.0 µM 71% | [2]; at 33.0 µM 89% | [2]; at 100.0 µM 96% | [3]; at 33.0 µM 85% | [3]; at 100.0 µM 92% | [4]; [18] 94% | [4]; at 50.0 µM 82.5% | [5]; at 33.0 µM 86% | [5]; at 100.0 µM 94%
inactive: [6]; at 1.2 µM 1% | [6]; at 3.7 µM 16% | [7]; at 1.2 µM 21% | [7]; at 3.7 µM 30% | [8]; at 1.2 µM 9% | [8]; at 3.7 µM 45% | [8]; at 11.0 µM 49% | [8]; at 33.0 µM 48% | [9]; at 1.2 µM -5% | [9]; at 3.7 µM 27% | [9]; at 11.0 µM 65% | [10]; at 1.2 µM -3% | [10]; at 3.7 µM 17% | [10]; [17] 11% | [10]; at 11.0 µM 64% | [11]; at 1.2 µM -4% | [11]; at 3.7 µM 2% | [11]; [17] 19% | [12]; at 1.2 µM -1% | [12]; at 3.7 µM 15% | [12]; at 11.0 µM 69% | [13]; [17] 2% | [14]; at 1.2 µM 6% | [14]; at 3.7 µM 7% | [15]; [17] 28% | [16]; at 1.2 µM 40% | [16]; at 3.7 µM 52% | [16]; [17] 43% | [1]; at 1.2 µM 11% | [1]; at 3.7 µM 31% | [2]; at 1.2 µM 12% | [2]; at 3.7 µM 32% | [3]; at 1.2 µM 7% | [3]; at 3.7 µM 44% | [3]; at 11.0 µM 67% | [4]; [17] 27% | [5]; at 1.2 µM 0% | [5]; at 3.7 µM 17% | [5]; at 11.0 µM 48%

COC(=O)C(=O)c1c(-c2ccc(Cl)c(Cl)c2)[nH]c2[nH]n(-c3ccccc3)c(=O)c2c1=O
active: [8]; at 100.0 µM 76% | [10]; [18] 85% | [10]; at 50.0 µM 93.1% | [11]; at 50.0 µM 82.8% | [13]; [18] 83% | [15]; [18] 81% | [15]; at 50.0 µM 87.5% | [16]; [18] 84% | [16]; at 50.0 µM 82.5% | [4]; [18] 80% | [4]; at 50.0 µM 94.5% | [5]; at 100.0 µM 77%
inactive: [6]; at 1.2 µM -2% | [6]; at 3.7 µM -5% | [6]; at 11.0 µM 37% | [6]; at 33.0 µM 55% | [6]; at 100.0 µM 61% | [7]; at 1.2 µM -1% | [7]; at 3.7 µM -3% | [7]; at 11.0 µM 24% | [7]; at 33.0 µM 54% | [7]; at 100.0 µM 55% | [8]; at 1.2 µM 2% | [8]; at 3.7 µM 0% | [8]; at 11.0 µM 24% | [8]; at 33.0 µM 56% | [9]; at 1.2 µM -2% | [9]; at 3.7 µM -2% | [9]; at 11.0 µM 44% | [9]; at 33.0 µM 68% | [9]; at 100.0 µM 68% | [10]; at 1.2 µM 0% | [10]; at 3.7 µM 27% | [10]; [17] -5% | [10]; at 11.0 µM 22% | [10]; at 33.0 µM 40% | [10]; at 100.0 µM 65% | [11]; at 1.2 µM -2% | [11]; at 3.7 µM -7% | [11]; [17] -7% | [11]; at 11.0 µM 40% | [11]; at 33.0 µM 57% | [11]; [18] 9% | [11]; at 100.0 µM 63% | [12]; at 1.2 µM -1% | [12]; at 3.7 µM -1% | [12]; at 11.0 µM 46% | [12]; at 33.0 µM 62% | [12]; at 100.0 µM 61% | [13]; [17] -3% | [13]; at 50.0 µM 43% | [14]; at 1.2 µM -6% | [14]; at 3.7 µM -13% | [14]; at 11.0 µM 64% | [14]; at 33.0 µM 64% | [14]; at 100.0 µM 58% | [15]; [17] -11% | [16]; at 1.2 µM -3% | [16]; at 3.7 µM -2% | [16]; [17] -38% | [16]; at 11.0 µM 51% | [16]; at 33.0 µM 54% | [16]; at 100.0 µM 55% | [1]; at 1.2 µM 0% | [1]; at 3.7 µM 5% | [1]; at 11.0 µM 44% | [1]; at 33.0 µM 57% | [1]; at 100.0 µM 56% | [2]; at 1.2 µM -2% | [2]; at 3.7 µM -3% | [2]; at 11.0 µM 36% | [2]; at 33.0 µM 57% | [2]; at 100.0 µM 57% | [3]; at 1.2 µM -1% | [3]; at 3.7 µM -1% | [3]; at 11.0 µM 60% | [3]; at 33.0 µM 61% | [3]; at 100.0 µM 65% | [4]; [17] -7% | [5]; at 1.2 µM -3% | [5]; at 3.7 µM -2% | [5]; at 11.0 µM 3% | [5]; at 33.0 µM 49%
